# Values joined by “and” are separate entries in the source; they are usually repeats but may differ in a detail not shown here. Equal entries are not always repeated. Results filed as inconclusive are left out. A structure can be active in one record and inactive in another. Active and inactive are the calls of the source. How the source made its calls, unless noted: active means hit-call score of the fitted dose curve at least 0.9, where 1 is the maximum; inconclusive means response in the unintended direction; inactive means score below 0.9.
# How the values were obtained:
# [1] = molecular target: Cellular tumor antigen p53 (Homo sapiens) (UniProt P04637); assay: TOX21_p53_BLA_p2_ratio: Tox21 HCT-116 p53 Agonism Beta-lactamase Assay, Ratio, Phase 2 (AID 2283592)
# Procedure, shortened: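 Cleaved-to-uncleaved substrate ratio (460 vs 530 nm) measured in HCT116 cells with an inducible beta-lactamase reporter linked to p53 activity. Compounds incubated 16 h at 37C before 2 h room-temperature CCF4-AM loading.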
# [2] = TOX21_p53_BLA_p3_viability: Viability Assessment in the Tox21 HCT-116 p53 Agonism Beta-lactamase Assay, Phase 3 (AID 2283593);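 further: cells exposed to compound for 16 h before reading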
# Procedure, shortened: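 HCT116 cells, 4000/well, dosed 5 h after plating by pin transfer (217-fold dilution from DMSO stock) and incubated 16 h at 37C, 5% CO2. Viability read as ATP luminescence with CellTiter-Glo after 30 min at room temperature.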
# [3] = TOX21_p53_BLA_p4_viability: Viability Assessment in the Tox21 HCT-116 p53 Agonism Beta-lactamase Assay, Phase 4 (AID 2283597);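 further: hits lower the luminescence signal meaning cytotoxicity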
# Procedure, shortened: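 Viability is taken as cellular ATP: after 16 h compound exposure of HCT116 cells and a 2 h room-temperature CCF4-AM substrate step, CellTiter-Glo reagent is added and luminescence is measured 30 min later.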
# [4] = TOX21_p53_BLA_p5_viability: Viability Assessment in the Tox21 HCT-116 p53 Agonism Beta-lactamase Assay, Phase 5 (AID 2283600)
# Procedure, shortened: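 Viability is taken from cellular ATP content, measured by luciferase luminescence in the same wells after the beta-lactamase ratio read. Cells are seeded at 4000 per well and exposed to DMSO-dissolved compounds, diluted 217-fold, for 16 h.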
# [5] = molecular target: Cellular tumor antigen p53 (Homo sapiens) (UniProt P04637); assay: TOX21_p53_BLA_p3_ratio: Tox21 HCT-116 p53 Agonism Beta-lactamase Assay, Ratio, Phase 3 (AID 2283596)
# Procedure, shortened: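 Cells were seeded at 4000/well, rested 5 h at 37C, then dosed with DMSO compound solutions (217-fold dilution) for 16 h. CCF4-AM substrate was loaded for 2 h at room temperature, and the 460/530 nm emission ratio was fitted for gain of signal versus DMSO.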
# [6] = molecular target: Cellular tumor antigen p53 (Homo sapiens) (UniProt P04637); assay: TOX21_p53_BLA_p5_ratio: Tox21 HCT-116 p53 Agonism Beta-lactamase Assay, Ratio, Phase 5 (AID 2283599)
# Procedure, shortened: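 HCT-116 p53-bla cells (4000/well) plated 5 h, dosed with compound (217-fold DMSO dilution) for 16 h at 37 C; CCF4-AM substrate 2 h at room temperature. Activity is the 460/530 nm emission ratio (405 nm excitation), fitted in gain-of-signal direction versus DMSO.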
# [7] = molecular target: Cellular tumor antigen p53 (Homo sapiens) (UniProt P04637); assay: TOX21_p53_BLA_p4_ratio: Tox21 HCT-116 p53 Agonism Beta-lactamase Assay, Ratio, Phase 4 (AID 2283601)
# Procedure, shortened: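 HCT-116 p53 beta-lactamase reporter cells (4000/well) preincubated 5 h, then compound (217-fold dilution of DMSO stock) for 16 h at 37C. CCF4-AM substrate added 2 h at room temperature; 460/530 nm emission ratio fitted upward versus DMSO.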
# [8] = CCTE_Harrill_HTTr_Viability_MCF7: CCTE's 6-hour Cell Viability Assessment for the High-Throughput Transcriptomics (HTTr) Platform, in MCF-7 cells cultured in DMEM + 10% fetal bovine serum, Harrill Lab (AID 2284010; active means hit-call score of the fitted dose curve at least 0.9, where 1 is the maximum; inactive means score below 0.9)
# Procedure, shortened: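 PI exclusion, high-content imaging; 8-pt dilution series, 6 h exposure; bidirectional fit vs DMSO (neg. ctrl/baseline); gain of signal = loss of membrane integrity.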
# [9] = CCTE_Harrill_HTTr_Apoptosis_MCF7: CCTE's 6-hour Apoptosis Assessment for the High-Throughput Transcriptomics (HTTr) Platform, in MCF-7 cells cultured in DMEM + 10% fetal bovine serum, Harrill Lab (AID 2284011; active means hit-call score of the fitted dose curve at least 0.9, where 1 is the maximum; inactive means score below 0.9)
# Procedure, shortened: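 Cells are dosed with test chemicals at eight concentrations and imaged 6 hours later for caspase-3/7 activity using a green fluorogenic detection reagent. Activity is fitted in both directions against DMSO controls.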
# [10] = CCTE_Harrill_HTTr_CellCount_MCF7: CCTE's Cell Proliferation Assessment for the High-Throughput Transcriptomics (HTTr) Platform, Harrill Lab (AID 2284012);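 further: count of Hoechst-stained nuclei per well by high-content imaging in MCF-7 cells; cells exposed to compound for six hours; intended direction is loss of nuclei count meaning fewer cells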
# Procedure, shortened: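 Readout: Hoechst nuclear count by high-content imaging. MCF-7, 8-point dilution series, 6 h exposure. Bidirectional fit vs DMSO baseline.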
# [11] = molecular target: Thyroid hormone receptor alpha (Rattus norvegicus) + Thyroid hormone receptor beta (Rattus norvegicus) (UniProt P18113+P63059); assay: TOX21_TR_LUC_GH3_Antagonist_Followup: Tox21 GH3 Thyroid Hormone Receptor Antagonism Luciferase Follow-Up Assay (AID 2283942)
# Procedure, shortened: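 Luminescence read-out (ONE-Glo, 30 min at room temperature) in GH3 reporter cells challenged with 1.0 nM T3 final. Compounds ran at 92 uM to 5nM over 15 concentrations for 24 h; DMSO served as negative control and baseline.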
# THRB (gene 7068) [12] = molecular target: THRB (gene 7068) (UniProt P10828); assay: TOX21_TRB_BLA_Antagonist_Followup_ratio: Tox21 Thyroid Hormone Receptor beta Antagonism Beta-lactamase (BLA) Follow-Up Assay, Ratio (AID 2283958)
# Procedure, shortened: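 Read-out: blue/green (460:530 nm) ratio of cleaved to uncleaved CCF4-AM after 2 h at room temperature, fitted against DMSO baseline. HEK293T UAS-bla cells carrying GAL4-human TRβ LBD were exposed 18 h, 37C/5% CO2.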
# THRB (gene 7068) [13] = molecular target: THRB (gene 7068) (UniProt P10828); assay: TOX21_TRB_COA_Antagonist_Followup_ratio: Tox21 Thyroid Hormone Receptor beta Antagonism through Coactivator Recruitment Follow-Up Assay, Ratio (AID 2283967)
# Procedure, shortened: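 GST-TRb LBD 5.0 nM + 0.10% BSA, compound added; fluorescein-SRC-2 peptide 200 nM, Tb-anti-GST Ab 2 nM. TR-FRET, ex 340 / em 520:495 ratio. Norm: DMSO 0%, T3 100%.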
# [14] = molecular target: Retinoic acid receptor RXR-alpha (Homo sapiens) (UniProt P19793); assay: TOX21_TR_RXR_BLA_Antagonist_Followup_ratio: Tox21 Thyroid Hormone Receptor beta Retinoid X Receptor alpha (RXRa) Antagonism Beta-lactamase (BLA) Follow-Up Assay, Ratio (AID 2283972)
# Procedure, shortened: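 Antagonist mode used GAL4 UAS-driven beta-lactamase in HEK293T cells expressing RXRa, treated for 16 h with compound concentration series. Activity was taken from the blue/green (460:530 nm) ratio of cleaved to uncleaved substrate.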
# [15] = TOX21_TR_RXR_BLA_Antagonist_Followup_viability: Viability Assessment in the Tox21 Thyroid Hormone Receptor beta Retinoid X Receptor alpha (RXRa) Antagonism Beta-lactamase (BLA) Follow-Up Assay (AID 2283979)
# Procedure, shortened: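 RXRa-bla HEK293T cells (2,500/well, phenol red-free DMEM, 2% charcoal-stripped FBS) were attached 5 h, then exposed to compounds at 11 concentrations in triplicate for 16 h at 37C. Viability measured by CellTiter-Glo ATP luminescence, bidirectional fitting versus DMSO.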
# [16] = TOX21_TRB_BLA_Antagonist_Followup_viability: Viability Assessment in the Tox21 Thyroid Hormone Receptor beta Antagonism Beta-lactamase (BLA) Follow-Up Assay (AID 2283961)
# Procedure, shortened: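 Cytotoxicity is measured in parallel with the antagonist-mode TRβ beta-lactamase screen, using ATP-coupled luciferase luminescence. Engineered HEK293T cells are treated for 18 h with 11-point compound series in triplicate.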
# Sequence of Retinoic acid receptor RXR-alpha (Homo sapiens) (P19793 whole entry, looked up, the tested form may be a part): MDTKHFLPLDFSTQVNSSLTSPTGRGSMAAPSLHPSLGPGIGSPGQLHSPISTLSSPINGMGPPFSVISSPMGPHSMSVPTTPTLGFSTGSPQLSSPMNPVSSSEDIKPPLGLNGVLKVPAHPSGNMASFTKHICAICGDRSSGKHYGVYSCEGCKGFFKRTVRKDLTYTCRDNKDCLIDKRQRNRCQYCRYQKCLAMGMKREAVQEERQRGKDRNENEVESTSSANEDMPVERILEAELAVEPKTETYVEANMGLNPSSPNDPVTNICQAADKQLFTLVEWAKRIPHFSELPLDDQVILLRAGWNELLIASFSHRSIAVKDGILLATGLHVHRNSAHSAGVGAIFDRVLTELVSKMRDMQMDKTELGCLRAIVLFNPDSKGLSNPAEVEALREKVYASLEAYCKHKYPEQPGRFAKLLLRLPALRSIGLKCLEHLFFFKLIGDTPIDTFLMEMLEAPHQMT
# Sequence of Cellular tumor antigen p53 (Homo sapiens) (P04637 whole entry, looked up): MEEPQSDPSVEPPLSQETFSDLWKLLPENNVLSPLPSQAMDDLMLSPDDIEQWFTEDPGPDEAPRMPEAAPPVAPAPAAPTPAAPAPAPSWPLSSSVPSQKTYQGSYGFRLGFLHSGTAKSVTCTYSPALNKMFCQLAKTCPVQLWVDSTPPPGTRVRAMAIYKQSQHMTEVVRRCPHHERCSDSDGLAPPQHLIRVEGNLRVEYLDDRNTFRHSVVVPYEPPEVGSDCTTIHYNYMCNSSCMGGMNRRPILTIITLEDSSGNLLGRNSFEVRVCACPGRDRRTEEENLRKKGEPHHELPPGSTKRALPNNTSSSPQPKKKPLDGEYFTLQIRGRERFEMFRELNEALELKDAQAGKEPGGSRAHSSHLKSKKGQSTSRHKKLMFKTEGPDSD
# Sequence of THRB (gene 7068) (P10828 whole entry, looked up, the tested form may be a part): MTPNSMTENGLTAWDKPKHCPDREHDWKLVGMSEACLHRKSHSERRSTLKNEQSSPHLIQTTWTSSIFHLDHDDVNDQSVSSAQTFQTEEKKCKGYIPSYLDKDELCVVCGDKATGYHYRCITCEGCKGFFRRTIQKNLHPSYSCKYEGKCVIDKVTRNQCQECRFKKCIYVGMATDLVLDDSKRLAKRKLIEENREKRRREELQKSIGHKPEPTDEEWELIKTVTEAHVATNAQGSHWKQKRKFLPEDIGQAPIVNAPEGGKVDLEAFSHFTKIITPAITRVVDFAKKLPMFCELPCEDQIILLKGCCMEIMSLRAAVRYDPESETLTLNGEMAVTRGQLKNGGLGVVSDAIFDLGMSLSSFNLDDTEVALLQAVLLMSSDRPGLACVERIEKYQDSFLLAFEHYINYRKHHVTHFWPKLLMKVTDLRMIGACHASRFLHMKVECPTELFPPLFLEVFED
structure (smiles),measurement,setting,value
C[C@@H](CN1CC(=O)NC(=O)C1)N1CC(=O)NC(=O)C1,outcome,[1],inactive
same,outcome,[2],inactive
same,outcome,[3],inactive
same,outcome,[4],inactive
Cc1cnc(C(=O)NCCc2ccc(S(=O)(=O)NC(=O)NC3CCCCC3)cc2)cn1,outcome,[1],inactive
same,outcome,[5],inactive
same,outcome,[3],inactive
same,outcome,[6],inactive
same,outcome,[4],inactive
same,outcome,[7],inactive
same,outcome,[8],inactive
same,outcome,[9],inactive
same,outcome,[10],inactive
C=CS(=O)(=O)O,outcome,[1],inactive
same,outcome,[3],inactive
same,outcome,[6],inactive
same,outcome,[4],inactive
same,outcome,[7],inactive
COc1cc([C@@H]2c3cc4c(cc3[C@H](O)[C@H]3COC(=O)[C@H]23)OCO4)cc(OC)c1OC,outcome,[1],inactive
same,outcome,[5],inactive
same,outcome,[3],inactive
same,outcome,[6],inactive
same,outcome,[7],inactive
same,outcome,[11],inactive
same,AC50,THRB (gene 7068) [12],27.3 nM (active)
same,outcome,THRB (gene 7068) [13],inactive
same,outcome,[14],inactive
same,outcome,[15],inactive
O=C[C@H](O)[C@@H](O)[C@H](O)[C@H](O)CO,outcome,[1],inactive
same,outcome,[5],inactive
same,outcome,[3],inactive
same,outcome,[4],inactive
same,outcome,[7],inactive
COc1ccccc1N1CCN(CCCNc2cc(=O)n(C)c(=O)n2C)CC1,outcome,[1],inactive
same,outcome,[5],inactive
same,outcome,[3],inactive
same,outcome,[4],inactive
same,outcome,[7],inactive
CC1=C2[C@@H]([C@H](C)CC[C@H]2/C=C(\C)C(=O)O)[C@H](O)C1,outcome,[1],inactive
same,outcome,[3],inactive
same,outcome,[6],inactive
same,outcome,[7],inactive
CCn1cc(C(=O)O)c(=O)c2cc(F)c(N3CCNCC3)cc21,outcome,[1],inactive
same,outcome,[5],inactive
same,outcome,[3],inactive
same,outcome,[6],inactive
same,outcome,[7],inactive
CN1[C@@H]2CCC[C@H]1CC(NC(=O)c1nn(C)c3ccccc13)C2 (stereo partly drawn),outcome,[1],inactive
same,outcome,[2],inactive
same,outcome,[3],inactive
same,outcome,[4],inactive
CN(C)CCN(Cc1cccs1)c1ccccn1,outcome,[1],inactive
same,outcome,[5],inactive
same,outcome,[6],inactive
same,outcome,[7],inactive
CCc1ccccc1CC,outcome,[1],inactive
same,outcome,[2],inactive
same,outcome,[3],inactive
same,outcome,[6],inactive
same,outcome,[7],inactive
same,outcome,[8],inactive
same,outcome,[9],inactive
same,outcome,[10],inactive
C[C@@H]1O[C@@H](OC[C@H]2O[C@@H](Oc3c(-c4ccc(O)c(O)c4)oc4cc(O)cc(O)c4c3=O)[C@H](O)[C@@H](O)[C@@H]2O)[C@H](O)[C@H](O)[C@H]1O,outcome,[1],inactive
same,outcome,[3],inactive
same,outcome,[6],inactive
same,outcome,[4],inactive
same,outcome,[7],inactive
Cc1ccc2nc(-c3ccc(N)cc3)sc2c1S(=O)(=O)O,outcome,[1],inactive
same,outcome,[2],inactive
same,outcome,[3],inactive
same,outcome,[6],inactive
same,outcome,[7],inactive
C1C[C@@H]2[C@H]3CC[C@H](C3)[C@@H]2C1,outcome,[1],inactive
same,outcome,[2],inactive
same,outcome,[4],inactive
same,outcome,[7],inactive
Nc1cc(=O)[nH]c(N)n1,outcome,[1],inactive
same,outcome,[5],inactive
same,outcome,[6],inactive
same,outcome,[4],inactive
same,outcome,[7],inactive
Cc1cccc(C)c1NC(=O)c1cc(S(N)(=O)=O)c(Cl)cc1O,outcome,[2],inactive
NC(=O)CC[C@@H]1NC(=O)[C@H](Cc2ccccc2)NC(=O)[C@H](Cc2ccc(O)cc2)NC(=O)CCSSC[C@@H](C(=O)N2CCC[C@H]2C(=O)N[C@@H](CCCN=C(N)N)C(=O)NCC(N)=O)NC(=O)[C@H](CC(N)=O)NC1=O,outcome,[1],inactive
same,outcome,[5],inactive
same,outcome,[6],inactive
same,outcome,[7],inactive
COc1ccc(NC(C)=O)cc1,outcome,[1],inactive
same,outcome,[2],inactive
same,outcome,[3],inactive
same,outcome,[4],inactive
Nc1ccc2cc3ccc(N)cc3nc2c1,AC50,[1],968 nM (active) and 3.15 µM (active)
same,AC50,[5],2.62 µM (active) and 5.87 µM (active)
same,AC50,[6],2.96 µM (active) and 4.81 µM (active)
same,AC50,[7],1.64 µM (active) and 3.71 µM (active)
same,AC50,[11],13.1 µM (active)
same,AC50,THRB (gene 7068) [12],32.4 µM (active) and 28.8 µM (active)
same,AC50,[16],19.5 µM (active)
same,outcome,[16],inactive
same,AC50,[14],17.5 µM (active) and 7.59 µM (active)
same,outcome,[15],inactive
COc1c(N2C[C@@H]3CCCN[C@@H]3C2)c(F)cc2c(=O)c(C(=O)O)cn(C3CC3)c12,outcome,[1],inactive
same,outcome,[5],inactive
same,outcome,[6],inactive
same,outcome,[7],inactive
C[C@H](Cc1ccc(O)c(O)c1)[C@@H](C)Cc1ccc(O)c(O)c1,outcome,[1],inactive
same,outcome,[2],inactive
same,AC50,[3],25.9 µM (active)
same,outcome,[6],inactive
same,outcome,[7],inactive
CNCCCN1c2ccccc2CCc2ccccc21,outcome,[3],inactive
same,outcome,[4],inactive
same,outcome,[7],inactive
CC(C)COC(=O)c1ccc(N)cc1,outcome,[1],inactive
same,outcome,[5],inactive
same,outcome,[3],inactive
same,outcome,[6],inactive
same,outcome,[4],inactive
same,outcome,[7],inactive
CC(O)CN(C)C (stereo not drawn),outcome,[1],inactive
same,outcome,[3],inactive
same,outcome,[6],inactive
same,outcome,[7],inactive

# From PubChem BioAssay (EPA / NIEHS)
